Screens from PubChem.
Pf Dd2 growth: qHTS Primary assay for Inhibitors of Plasmodium falciparum Dd2 growth in vitro; P. falciparum Dd2 growth, SYBR Green, 72 h; Potency, µM (top dose mostly 28.9 µM), actives largely listed as inhibitors; actives 4.3% (n = 120,000); active = well fitted inhibition curve with a large enough effect; note: nearly all actives have a fitted effect of over 65% in size
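Readout: SYBR Green fluorescence, 485 nm excitation, 535 nm emission, after ~16 h lysis at 37C. Before that, Dd2-infected red cells (2.5% hematocrit) grew 72 h with compound, 29 uM top final concentration.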
A number is an active result; - = inactive; [ ] = dose if it differs, or a comment. This is one part of a sample in which hits are shown more often than they occur.

SMILES | Pf Dd2 growth
COCCc1nc(CNC(=O)C2CCCN(C(=O)N(C)C)C2)no1 (stereo not drawn) | -
CCOC(=O)C1(Cc2ccc(Cl)cc2)CCN(Cc2ccc(OC)cc2O)CC1 | 0.0891µM
O=C(Nc1ccccc1)N1C[C@@H](F)[C@@H](OCc2nc3ccccc3o2)C1 | -
COC(=O)CNC(=O)C1CCN(C(=O)C2CN(c3ccc(OC)cc3)C(=O)N2)C1 (stereo not drawn) | -
COc1ccc(-c2cc(N3CCC(NC(=O)c4cccc(OC(F)(F)F)c4)C3)n[nH]2)cc1 (stereo not drawn) | -
CCN1C[C@@H]2C(C(=O)Nc3cccc(Cl)c3)=NO[C@@H]2C1 | -
CNC(=O)[C@@H]1C[C@H](Oc2ccccc2)CN1C(=O)COc1ccc(F)cc1 | -
C=CCNC(=O)CCc1c(C)nn(-c2ccc(F)cc2)c1Oc1ccccc1F | -
CCCS(=O)(=O)N[C@H]1C[C@@H](c2nc(-c3ccc4c(c3)OCO4)no2)N(C)C1 | -
COc1cc2[nH]c(=O)n(CCCC(=O)N3CCN(c4cccc(C(F)(F)F)c4)CC3)c(=O)c2cc1OC | -
O=C(NC1CC1)[C@@H]1C[C@H](Oc2ccccc2)CN1C(=O)c1ccncc1 | -
CS(=O)(=O)c1ccc(CN2CC[C@@H](c3ccc4ccccc4c3)[C@H](O)C2)cc1 | -
Cc1cccc(O[C@H]2COCCN(c3nc4ccccc4o3)C2)n1 | -
O=C(COc1ccccc1)NCC(=O)N1CCCCCCNC(=O)CC1c1ccccc1 (stereo not drawn) | -
COc1ccc2[nH]c3c(c2c1)CCNC31CCN(C(=O)C2CCCO2)CC1 (stereo not drawn) | -
CCOCC(=O)N1C[C@@H](CO)[C@H](c2ccccn2)C1 | -
C=CCC(=O)N1CCCC1C(=O)Nc1ccc(-c2cccc(OC)c2)cc1 (stereo not drawn) | -
CC(C)(C)CN1CCOC[C@H]1c1ncc(-c2ccc(Cl)cc2)[nH]1 | -
O=C(c1cccs1)N1CCC(N2CC3CC(C2)[C@H]2CCCC(=O)N2C3)CC1 (stereo partly drawn) | -
CCC(=O)Nc1cc(C(=O)NCc2ccc(N3CCN(C)CC3)cc2)c2ccc(C)nc2c1 | 10µM
CO[C@H]1C(=O)N(C(C)C)[C@H]1C1CCN(S(=O)(=O)Cc2ccccc2)CC1 | -
Cc1cccc(-n2ncc(C(=O)N3CCN(c4ccc(C)cc4C)CC3)c2C2CCN(C(=O)OC(C)(C)C)CC2)c1 | -
COc1ccccc1-c1[nH]nc2ncc(-c3ccc(C)cc3)nc12 | -
O=C1NC2(CCN(CC3CCCCC3)C2)OCc2ccccc21 (stereo not drawn) | -
CN1CCCC2(C1)CN(C)c1ccc(C(=O)NCCc3ccccc3)cc12 (stereo not drawn) | -
SMILES | Pf Dd2 growth
CN1[C@@H](CCC(=O)N2CC[C@@H](O)C2)CNC(=O)[C@@H]2[C@H]1CCN2Cc1csnn1 | -
COc1cccc(-c2cccc(CN3CCCC(C)(NC(C)=O)C3)c2)c1 (stereo not drawn) | -
O=C(Cn1nc2c(cc1=O)CCCCC2)Nc1cccc(C(F)(F)F)c1 | -
CN1C(=O)c2ccccc2Sc2ccc(NC(=O)N3CCN(c4ccc(F)cc4)CC3)cc21 | 7.9µM
Cc1ncccc1C(=O)N1CC(Oc2ccc(-c3nc(-c4ccccc4)no3)cc2)C1 | -[5.79 µM]
CN(Cc1ccccc1)Cc1cc(C[C@@H]2CC[C@H](O)[C@@H](CN)O2)no1 | -
CC[C@H]1CN(C(=O)Nc2ccccc2)CC[C@H]1CC(=O)N(C)CC#N | -
COc1ccc(OCC(=O)Nc2ccc(Cl)c(-c3nc4ncccc4o3)c2)cc1 | 7.94µM
CN(CC1CCOCC1)C(=O)Cc1cccc(Cl)c1 | -
COc1ccc(OC)c(NC(=O)c2c(OC)cc(=O)n3c2CCCC3)c1 | -
COc1ccc(Nc2cc(C(=O)NC3CCC(C)CC3)c3ccccc3n2)cc1OC (stereo not drawn) | -
COc1cccc(C2CNC(=O)c3nc(-c4ccc(C(=O)N(C)C)o4)[nH]c3C2)c1 (stereo not drawn) | -
COc1cc(O)ccc1-c1nc2ccc(Br)cn2c1Nc1ccccc1C | 6.3µM
Nc1nc2c(c(C(=O)N[C@H](c3ccccn3)C3CC(O)C3)n1)CCCC2 (stereo partly drawn) | -
Cc1ccc(C)c(CSc2nc(-c3ccccc3F)nc3c2Cc2c(CO)cnc(C)c2O3)c1 | 8.9µM
Cc1ccc(S(=O)(=O)c2nnn3c2nc(N2CCC(C(N)=O)CC2)c2cc(Cl)ccc23)cc1C | -
c1ccc(-c2ccc3ncc(Nc4cnccn4)n3n2)cc1 | -
CCc1cccc(-n2c(=O)c3cccnc3n2CC(=O)Nc2ccc(F)c(C)c2)c1 | 1.3µM
CCN1CCN(Cc2cc3ccc(C)cc3nc2-c2ccc(OC)c(OC)c2)CC1 | -
Cc1nc2ccccc2n1Cc1cn([C@@H]2CN[C@H](C(=O)O)C2)nn1 | -
CCc1nc(-c2c3n(c(=O)n(CC(=O)Nc4ccccc4C)c2=O)CCCCC3)no1 | -
CC/C=C\CCc1c(-c2ccccc2)ncn1CCN1CCN(C)CC1 | 4.47µM
CCc1ccc(CNC(=O)c2nnn3cc(C)[nH]c(=O)c23)cc1 | 7.94µM
Cc1nn(-c2ccccc2)c(Oc2ccc(F)cc2F)c1CCC(=O)NC(C)C | -
COc1ccccc1N1CCN(C(=O)CSc2n[nH]c(-c3ccccc3)n2)CC1 | -
SMILES | Pf Dd2 growth
COc1ccc(CCC(=O)NCc2ccc3c(c2)CCN3C(=O)c2ccc(C)cc2)cc1 | -
COC(=O)c1ccc(Nc2nnc(-c3ccc(C)c(S(=O)(=O)N4CCN(C)CC4)c3)c3ccccc23)cc1 | 1.58µM
CN(C(=O)c1ccc2oc(CCc3ccccc3)nc2c1)C1CCOC1 (stereo not drawn) | -
Cc1ccc(S(=O)(=O)c2nnn3c2nc(N2CCC(C)CC2)c2cc(Cl)ccc23)cc1C | 11.2µM
Cc1ccc(C)c(Cn2cc(S(=O)(=O)c3ccc(Cl)cc3)c(=O)c3cc(F)ccc32)c1 | -
O=C(NCCc1ccc(Cl)cc1)c1ccc2c(c1)N(Cc1c(F)cccc1Cl)C(=O)CS2 | -
COc1cccc(F)c1C(=O)N1CC(=O)N(c2ccc(Cl)cc2)CC1C (stereo not drawn) | -
O=c1n(-c2ccc(F)cc2F)nc2n1CCN(Cc1cccc3ccccc13)C2 | -
C=CCOc1cccc(C(=O)N2CCC(Cc3ccc(OC)cc3)(C(=O)OCC)CC2)c1 | -
CCCN(CC1CCOC1)C(=O)c1cc(F)cc(F)c1 (stereo not drawn) | -[5.79 µM]
COCCN(C)C[C@@H]1CN(C(=O)c2ccc(=O)n(C)c2)C[C@@H]1CO | -
Cc1cc(NC(=O)CSc2nc3c([nH]c4ccccc43)c(=O)n2-c2ccccc2)no1 | -
COc1ccc(CNC(=O)CC[C@]23CC[C@](C)(O)C[C@H]2C(C)(C)C[C@@H]3NC(=O)CC(C)(C)C)cc1 | -
Cc1ccc(C)c(NC(=O)Cn2ccn3nc(-c4ccc(F)cc4)c(CO)c3c2=O)c1 | -
NC(=O)C1CCCN(CCNc2cc(-c3ccccc3)nc3ccnn23)C1 (stereo not drawn) | -
COc1cc(NC(=O)CSc2nc(-c3ccccc3)no2)cc(OC)c1 | 1.12µM
Cc1cn2nnc(C(=O)NCCC3=CCCCC3)c2c(=O)[nH]1 | 10µM
Clc1ccccc1-c1nc(Nc2ccccc2)nc2ccc(Br)cc12 | -
O=c1c2nc(-c3ccc(O)c(F)c3)ccc2ncn1-c1ccccc1 | 13µM
O=C(NC1CC1)C1CN(c2ccc(F)cc2)C(=O)N1 (stereo not drawn) | -
Cc1cnc(CC2CCN(S(=O)(=O)c3ccccc3)CC2)n1Cc1ccccc1 | 0.56µM
